Reference: the supplement of paper PMC13380429

System: Vero E6 infected with SARS-CoV-2
Test: inhibition of SARS-CoV-2 cytopathic effect; higher = more antiviral protection, active = above 15
Settings: 48 h

Measured: inhibition of SARS-CoV-2 cytopathic effect

CC(C)n1cnc2c(NCCc3ccc(O)cc3)nc(-c3csc4ccccc34)nc21 [stemregenin-1]
active: 10000 nM 18.1%
inactive: 1 nM 1.26% | 8.33 nM 0.69% | 100 nM 1.35% | 833.33 nM -0.07%

CCC(C/C=C/c1ccccc1)(c1ccccc1)N(C)CC1CC1 (stereo not given) [igmesine]
inactive: 1 nM -0.08% | 8.33 nM 0.01% | 100 nM -2.22% | 833.33 nM -1.63% | 10000 nM 6.93%

Oc1cc2c(cc1O)[C@H](Cc1cccc3ccccc13)NCC2
inactive: 1 nM 1.2% | 8.33 nM -0.02% | 100 nM -0.84% | 833.33 nM -0.78% | 10000 nM -2.59%

c1ccc(CNc2ncnc3[nH]cnc23)cc1 [6-benzylaminopurine]
inactive: 1 nM 0.87% | 8.33 nM 0.37% | 100 nM -1.53% | 833.33 nM -1.37% | 10000 nM -1.09%

C[C@@H]1CC[C@@]2(NC1)O[C@H]1C[C@H]3[C@@H]4CC=C5C[C@@H](O[C@@H]6O[C@H](CO)[C@@H](O[C@@H]7O[C@@H](C)[C@H](O)[C@@H](O)[C@H]7O)[C@H](O)[C@H]6O[C@@H]6O[C@@H](C)[C@H](O)[C@@H](O)[C@H]6O)CC[C@]5(C)[C@H]4CC[C@]3(C)[C@H]1[C@@H]2C [solamargine]
inactive: 1 nM -1.13% | 8.33 nM -0.16% | 100 nM 0.07% | 833.33 nM -3.82% | 10000 nM -15.1%

CCCCCCCCCCCCCCCCCC(=O)OC[C@@H](O)[C@H]1OC[C@H](O)[C@H]1O [sorbitan-monostearate]
inactive: 1 nM 0.02% | 8.33 nM -1.4% | 100 nM 1.63% | 833.33 nM 2.62% | 10000 nM -0.38%

C[C@@H](C(=O)O)c1ccc(-c2ccccc2)c(F)c1 (racemic) [flurbiprofen-(+/-)]
inactive: 1 nM 0.383% | 8.33 nM 0.72% | 100 nM 1.91% | 833.33 nM 1.32% | 10000 nM -0.637%

CS(=O)(=O)c1ccc(Oc2cc(F)cc(C#N)c2)c2c1[C@H](O)C(F)(F)C2
inactive: 1 nM 0.26% | 8.33 nM 2.61% | 100 nM 0.38% | 833.33 nM -1.3% | 10000 nM 0.01%

NC(=O)c1noc([C@H](CCCC2CCCCC2)CC(=O)NO)n1
inactive: 1 nM 1.44% | 8.33 nM -2.89% | 100 nM 0.07% | 833.33 nM -1.38% | 10000 nM -7.78%

O=C1C[C@@H](c2ccc(O)cc2)Oc2cc(O)ccc21
inactive: 1 nM -0.59% | 8.33 nM 2.87% | 100 nM 2.13% | 833.33 nM 1.65% | 10000 nM 12%

Cn1ccc2cc(NC(=O)Nc3cccnc3)ccc21
inactive: 1 nM -1.98% | 8.33 nM -2.46% | 100 nM 0.51% | 833.33 nM -1.88% | 10000 nM 1.94%

CC(C)=CC[C@@H](O)C1=CC(=O)c2c(O)ccc(O)c2C1=O [Shikonin]
inactive: 1 nM 0.59% | 8.33 nM 0.65% | 100 nM 0.38% | 833.33 nM 3.65% | 10000 nM 2.04%

N=C(N)NS(=O)(=O)c1ccc(N)cc1 [sulfaguanidine]
inactive: 1 nM 1.47% | 8.33 nM 1.27% | 100 nM -0.35% | 833.33 nM 0.47% | 10000 nM 1.22%

CCC(=O)O[C@@H](O[P@@](=O)(CCCCc1ccccc1)CC(=O)N1C[C@H](C2CCCCC2)C[C@H]1C(=O)O)C(C)C [fosinopril]
inactive: 1 nM -0.77% | 8.33 nM 0.8% | 100 nM 2.37% | 833.33 nM 1.19% | 10000 nM 3.18%

Clc1ccc(COC(Cn2ccnc2)c2ccc(Cl)cc2Cl)cc1 (stereo not given) [econazole]
inactive: 1 nM 1.49% | 8.33 nM 1.04% | 100 nM 0.94% | 833.33 nM 3.08% | 10000 nM -1.91%

NCCCCCNCC12CC3CC(CC(C3)C1)C2
inactive: 1 nM 2.39% | 8.33 nM 1.74% | 100 nM 0.57% | 833.33 nM 2.97% | 10000 nM -1.44%

CC1(C)S[C@@H]2[C@H](NC(=O)[C@H](N)c3ccc(O)cc3)C(=O)N2[C@H]1C(=O)O [amoxicillin]
inactive: 1 nM -2.41% | 8.33 nM -1% | 100 nM -0.76% | 833.33 nM -0.16% | 10000 nM -2.88%

CCOc1cc(C=O)ccc1O [ethyl-vanillin]
inactive: 1 nM -2.26% | 8.33 nM 2.03% | 100 nM -1.95% | 833.33 nM -0.96% | 10000 nM -1.21%
